The list is not random: actives were taken first. Their share in the collection is about 19%.
ELG1 repair inh = ELG1-dependent DNA repair inhibition; HEK293T ELG1-luciferase reporter, luminescence, 16 h; DNA damage induced by 5-fluorouridine; Potency, µM (series often up to 46.1 µM), for inactives: at the top dose activity change, negative = inhibition, usual class: inhibitors; 330,000 tested, 2.3% active; AID 504467; further: potency means the concentration at half of the fitted maximal effect; nearly all actives have a fitted effect of over 55% in size
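DMSO vehicle served as the neutral condition. Each well held 2,000 cells given 5-fluorouridine plus compound; after 16 hr at 37 °C/5% CO2, ONE-Glo was added and luciferase measured 30 min later.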
DT40 TDP1 CPT = growth inhibition of DT40 Tdp1-/-;hTDP1 cells with camptothecin (screen for TDP1 inhibitors). 420,000 tested, 12% active. chicken DT40 Tdp1-/-;hTDP1 cells + 20 nM CPT, ATP luminescence, 48 h. Potency, µM (top dose mostly 46.2 µM), inactives show at the highest dose activity change, negative = growth inhibition, actives largely listed as inhibitors. AID 686979; further: potency means the concentration at half of the fitted maximal effect; nearly all actives have a fitted effect of over 55% in size
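Chicken DT40 Tdp1-/- cells stably complemented with human TDP1 were seeded at 400 cells/well in medium containing 20 nM camptothecin, exposed to pin-transferred compounds, and grown at 37 °C for at least 48 hr. Viability was read as ATP luminescence.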
HT1080-NT tox = kills 2HG-producing HT-1080-NT fibrosarcoma cells | AID 686970 | Potency, µM (series often up to 46.1 µM), without a hit: at the highest dose activity, negative = less viability, actives largely listed as cytotoxic | HT-1080-NT fibrosarcoma viability, CellTiter-Glo ATP luminescence, 48 h | 360,000 tested, 1.6% active;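 further: NT is the 2HG producing partner of a matched IDH1 knockdown line; potency means the concentration at half of the fitted maximal effect; 0% = DMSO-treated cells and -100% = media-only wells without cells; nearly all actives have a fitted effect of over 55% in size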
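HT-1080-NT fibrosarcoma cells (2HG-overproducing), 750 cells/well in RPMI with 5% FBS, dosed after 2 h and incubated 48 h at 37C. CellTiter-Glo luminescence normalized to DMSO and no-cell wells; concentration-response curves fitted and classed.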
IL-1B inflam inh = inhibitors of inflammasome signaling (IL-1 beta secretion); THP-1 LPS/ATP IL-1B secretion, AlphaLISA, 16 h; active compounds read low; activity change, % at 57.5 µM; 360,000 tested, 4.7% active; AID 743279; in the data active means activity change below about -50%; inconclusive means mostly about -30% to -49%
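Secreted IL-1B measured by AlphaLISA bead assay after 16 h compound exposure of THP-1 cells; compounds (final up to 57.5 uM) added 1 h before LPS (250 ng/mL) and ATP (1.25 mM) stimulation; lower signal means less secretion.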
HT1080 IDH1KD tx = kills HT-1080 cells with IDH1 knockdown | HT-1080 IDH1 knockdown viability, ATP luminescence, 48 h | Potency, µM (top dose mostly 46.1 µM), for inactives: at the top dose activity, negative = toxicity, actives largely listed as cytotoxic | 360,000 tested, 2% active;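 further: potency means the concentration at half of the fitted maximal effect; 0% = DMSO wells and -100% = cell-free medium wells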
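In this qHTS, HT-1080 cells depleted of IDH1 are exposed for 48 h at 37 °C to compound titrations. Toxicity is scored from CellTiter-Glo luminescence, with DMSO as full viability and medium alone as none.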
DT40 TDP1 no CPT = qHTS for Inhibitors of human tyrosyl-DNA phosphodiesterase 1 (TDP1): qHTS in cells in absence of CPT; 420,000 tested, 15% active; Potency, µM (titrated, usually from 46.2 µM), inactives show at the highest dose activity change, negative = growth inhibition, usual class: inhibitors; DT40 Tdp1-/- hTDP1 cells, no CPT, ATP luminescence, 48 h; further: potency means the concentration at half of the fitted maximal effect; nearly all actives have a fitted effect of over 55% in size
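Cells were dispensed at 400 per well, compounds added by pin tool, plates incubated ≥48 hr at 37 °C, then CellTiter-Glo added for 30 min at room temperature before luminescence reading. Line: DT40 Tdp1-/- complemented with hTDP1; camptothecin omitted.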
The depositor's hits bear a star; ? = inconclusive; . = not tested or not shown; ! = not active in a repeat; [ ] = remark or other dose. Unless noted, the call rests on the fitted dose curve; in most records, active means well fitted curve in the direction sought with a large enough effect; inconclusive means small, poorly fitted or top-dose-only effect, or another doubt; inactive means no such curve, though single readings can be large; an effect the other way counts as inactive or inconclusive. Unless noted, on the % scale 0 is the no-effect control and ±100 the full control effect.

SMILES	ELG1 repair inh	DT40 TDP1 CPT	HT1080-NT tox	IL-1B inflam inh	HT1080 IDH1KD tx	DT40 TDP1 no CPT
CCN1CCN(c2ccc(NC(=O)COc3ccccc3Cl)cc2)CC1	-10%	?	-8%	-17	-8%	18µM*
CCOC(=O)c1c(S(=O)(=O)N2CCCC2)c(C)n(C)c1C	-1%	?	10%	-4	13%	-18%
COc1ccc([C@H]2CC(=O)C=C(c3ccc(SC)cc3)C2)cc1	0%	?	5%	-13	6%	-27%
COc1ccccc1NC(=O)c1cnc(Nc2ccccc2OC)c2ccccc12	-30%	1.6µM*	3.7µM*	33	?	1.2µM*
COc1ccc(NC(=O)c2ccc(S(=O)(=O)C(F)F)cc2)c(OC)c1	13%	-8%	-12%	-3	-2%	1%
O=C(CCCCn1c(=O)c2ccccc2n(Cc2ccccc2F)c1=O)NCc1ccc2c(c1)OCO2	.	-4%	.	.	.	?
CC(C)(C)NC(=O)COC(=O)c1ccc(NC(=O)CC#N)cc1	-4%	1.5µM*	6%	41	3%	-5%
COc1ccc(C(=O)N2CCc3cc(OC)c(OC)cc3C2c2cccc([N+](=O)[O-])c2)cc1OC (stereo not drawn)	-23%	?	-20%	?	-19%	18µM*
O=C(Cc1cccs1)NNC(=O)c1ccc(F)cc1	27%	-10%	13%	3	-6%	0%
CC(C)(C)NCCOCCOc1ccc(Cl)cc1C(C)(C)C	-4%	?	-9%	-6	-21%	?
CCC(C)NC(=O)c1sc2nc(C)c(C(=O)Nc3ccc(C)cc3C)c(-c3ccc(Cl)cc3)c2c1N (stereo not drawn)	.	23µM*	.	.	.	?
OC1(c2ccc3c(c2)CN(Cc2ccco2)CCO3)CCN(c2ccccc2F)CC1	.	-1%[9.04 µM]	.	.	.	?
O=S(=O)(/N=C(\Sc1ccc(Cl)cc1)c1ccccc1)c1ccccc1	-26%	12µM*	4%	-113*	3%	21µM*
Cc1ccc(NC(=O)c2ccc(Cl)c(S(=O)(=O)N3CCCCCC3)c2)nc1	?	-30%	?	-8	-13%	?
Cc1cccc(CS(=O)(=O)Cc2ccc(C(=O)NC3CCCC3)o2)c1	2%	-24%	5%	32	2%	15%
COc1cccc(NC(=O)CN(C)C(=O)c2ccc3c(c2)CC(c2ccccc2)OC3=O)c1 (stereo not drawn)	?	?	-23%	-10	3%	?
Cc1ccc(C[n+]2cc(-c3ccc(Cl)cc3)n3c2CCC3)cc1	4.6µM*	5.2µM*	-23%	-92*	-19%	2.3µM*
COc1ccc(S(=O)(=O)c2nnn(-c3cccc(Cl)c3)c2N)cc1	-23%	12µM*	-8%	16	-4%	21µM*!
Cc1nc(N2CCN(C)CC2)c2c(C)c(C(=O)Nc3ccc(C)c(F)c3)sc2n1	-14%	16µM*	-5%[9.24 µM]	-60*	14µM*	?
COc1ccc(S(=O)(=O)Nc2cc3c(cc2C(C)=O)OCO3)cc1	7%	10µM*	?	21	18µM*	4.6µM*
COc1cc2c(cc1OC)CN(c1ccc([N+](=O)[O-])cc1Cl)CC2	-24%	23µM*	?	-88*	-23%	12µM*
NC(=O)CSc1nc2ccccc2n1Cc1ccccc1F	-10%	-25%	-7%	-5	-15%	?
CC(C)C(N)c1csc(Nc2ccc(C(F)(F)F)cn2)n1 (stereo not drawn)	.	21µM*	?	0	?	?
CC(=O)Nc1ccc(CN(C)c2c(C)nc3ccc(C(=O)NCCCN4CCCC4=O)cn23)cc1	.	-15%	21%	0	10%	-3%
O=C(CN1CCN(c2ccc(F)cc2)CC1)Nc1ccccc1C(=O)NCCc1ccccc1	?	?	-1%[9.24 µM]	21	-19%	16µM*
SMILES	ELG1 repair inh	DT40 TDP1 CPT	HT1080-NT tox	IL-1B inflam inh	HT1080 IDH1KD tx	DT40 TDP1 no CPT
O=C1CC(Sc2nnnn2-c2ccccc2)C(=O)N1c1cccc(Cl)c1 (stereo not drawn)	3%	1.3µM*	?	-7	?	3.7µM*
O=C(c1ccc(COc2ccccc2Br)cc1)N1CCCCCC1	-28%	?	13%	-27	10%	16µM*
O=C(O)CCC(=O)NC(c1ccccc1)c1ccccc1	1%	-21%	-4%	18	0%	-15%
O=C(CSc1nc2ccccc2nc1Cc1ccccc1F)Nc1cccc(C(F)(F)F)c1	.	-7%	.	.	.	-20%
CCOC(=O)c1sc2c(c1C)C(c1cccs1)C1=C(CCCC1=O)N2 (stereo not drawn)	?	?	-21%	-4	?	16µM*
C[C@H]1CN([C@@H](C)CO)C(=O)CCCn2nncc2CO[C@@H]1CN(C)S(=O)(=O)c1cccc(F)c1	.	3%	4%	21	-1%	-2%
O=C(c1ccccc1)c1ccc(-c2ccc(O)cc2)cc1	?	-1%	18µM*	-81*	?	-27%
CCCCNC(=O)C1C(c2ccc(C(F)(F)F)cc2)=Nc2ccccc2N1C(=O)c1cccc(C(F)(F)F)c1 (stereo not drawn)	.	?	6%	0	9%	?
O=C(NNC(=O)c1ccc(Br)s1)c1csc(N2CCOCC2)n1	19%	-9%	-4%	-16	1%	-25%
Cc1ccc(CN(C)C(=O)CN2C(=O)NC(c3ccccc3)(c3ccccc3)C2=O)c(C)c1	?	?	-19%	-63*	-5%	16µM*
O=C(NC1CCCCC1)C1c2ccccc2OCC(=O)N1Cc1ccccc1 (stereo not drawn)	.	-11%	17%	-3	7%	?
